The source made the active and inactive calls. A call without a number means that no potency is given here. Calls follow the shape of the dose curve; as a rule, active = well fitted curve in the direction sought with a large enough effect in the repeat runs; inconclusive = weak or mixed curves; inactive = flat fitted curve, though single readings scatter.

A short description of this test: qHTS assay to test for compound auto fluorescence at 590 nm (red) in HEK293 cells (AID 720679). The note with it: red autofluorescence 540/590 nm; series mostly up to 91.3 µM. From the text:
National Center for Advancing Translational Sciences [NCATS]
NIH Chemical Genomics Center [NCGC]
U.S. Environmental Protection Agency [EPA]
National Institutes of Environmental Health Sciences [NIEHS]
National Toxicology Program [NTP]
U.S. Food and Drug Administration [FDA]
Compound auto fluorescence often interferes with screening of the compound library against various biological targets and signaling pathways. Some of these compounds may have fluorophoric properties. Such properties may interfere with the assay outputs resulting in false positives and/or negatives. To decrease such complications and ensure the compound activities are relevant in terms of biological response, the Tox21 10K compound library was screened for auto fluorescence.
From the fluorophores used as reporter signals in our screening assays, the auto fluorescence equivalencies of compounds against three fluorophores have been evaluated: Triamterene, Fluorescein and Rose Bengal sodium for blue, green and red fluorescence, respectively. The fluorescence intensities were measured using Excitation/Emission wavelengths at 405/460nm, 485/535nm and 540/590nm for blue, green and red labels, respectively. This assay includes the red fluorescence data.
Tox21 Assay Protocol Summary:
2,000 HEK293 cells in 5 uL of culture medium containing 10% dialyzed FBS per well were dispensed into black wall/clear bottom 1536-well plates using a Multidrop Combi Dispenser (Thermo Scientific). The assay plates were incubated for 4-5 hr at 37C to allow cell attachment to the well bottom, followed by the transfer of 23 nL compound or DMSO vehicle by a pintool work station (Kalypsys, San Diego, CA). After the assay plates were incubated overnight at 37C and 5% CO2, fluorescence intensities in the assay plates were measured by an Envision (PerkinElmer, Shelton, CT) plate reader using three labels for measuring blue, green and red fluorescence at […] 460, 535 and 590nm respectively.
(In qHTS, concentration-response curves come from the screen itself.)
For `CN(C)c1ccc(C(c2ccccc2)c2ccc(N(C)C)cc2)cc1`, the Potency entry is “inactive”.
On the same count and under the same terms, next, `Nc1cc(C(=O)O)c(O)c(S(=O)(=O)O)c1`: “inactive”; `CCOC(=O)Cc1cccc2ccccc12`: “inactive”.
Same read-out and setting: as for `Brc1c2ccccc2cc2ccccc12`, the entry is “inactive”.
Regarding `CCOc1ccc(N=Nc2ccc(/C=C/c3ccc(N=Nc4ccc(OCC)cc4)cc3S(=O)(=O)O)c(S(=O)(=O)O)c2)cc1`, the Potency result was “inactive”.
As for `C=C1C(=C/C=C2\CCC[C@]3(C)[C@@H]([C@H](C)/C=C/[C@@H](O)C4CC4)CC[C@@H]23)C[C@@H](O)C[C@@H]1O`, the Potency result is “inactive”.
Same read-out and setting: as for `CCCCC(CC)COC(=O)COc1ccc(Cl)cc1Cl` (stereo not given), the entry is “inactive”.
With `COc1cc2nc(N(C)CCCNC(=O)C3CCCO3)nc(N)c2cc1OC` (stereo not given), the fluorescence, % of fluorescent control was -0.585% [at 18.6 µM] (inactive).
On to `CC1OC(=O)C(C)OC1=O` (stereo not given), for which the Potency result was “inactive”.
The same measure, in the same setting: as for `C#C[C@]1(O)CC[C@H]2[C@@H]3CCc4cc(OC5CCCC5)ccc4[C@H]3CC[C@@]21C`, the entry is “inactive”; as for `CCCCCCCCCCCc1ccccc1`, “inactive”; as for `CC(C)CC(=O)C1C(=O)c2ccccc2C1=O`, “inactive”.
Same read-out and setting: next, `COc1cc2nc(N3CCN(C(=O)C4COc5ccccc5O4)CC3)nc(N)c2cc1OC` (stereo not given): “inactive”; `CC(C)Nc1ccc(NC(C)C)c2c1C(=O)c1ccccc1C2=O`: “inactive”; `N=c1ccn2c(n1)O[C@H]1[C@H](O)[C@@H](CO)O[C@H]12`: “inactive”.
Still for that read-out and setting: next, `CCCCC`: “inactive”.
Consider `CCCCCCCCCCCC(=O)OC[C@@H](O)[C@H]1OC[C@H](OCCO)[C@H]1OCCO`, for which the Potency result is “inactive”.
The same measure, in the same setting: as for `COC(C)OC`, the entry is “inactive”; as for `CC(C)(CO)[N+](=O)[O-]`, “inactive”; as for `O=C(Nc1ccc(S(=O)(=O)N2CCOCC2)cc1)c1cc(Cl)ccc1NS(=O)(=O)c1ccc(Cl)s1`, “inactive”.
As to `C=C1[C@H]2CC[C@@H]3[C@H]2C(C)(C)CCC[C@]13C`, the Potency entry is “inactive”.
As to `C=CCOc1ccccc1OCC(O)CNC(C)C` (stereo not given), the fluorescence, % of fluorescent control was 0.157% [at 18.6 µM] (inactive).
For the molecule `C[N+]1(CC2COC(c3ccccc3)(C3CCCCC3)O2)CCCCC1` (stereo not given), the Potency result was “inactive”.
Same read-out and setting: as for `O=C(O)c1ccccc1Cl`, the entry is “inactive”; as for `Cc1cccc(C)c1OCC(=O)N[C@@H](Cc1ccccc1)[C@@H](O)C[C@H](Cc1ccccc1)NC(=O)[C@H](C(C)C)N1CCCNC1=O`, “inactive”.
Take `C#CCN(C)CCCOc1ccc(Cl)cc1Cl`: the Potency result was “inactive”.
For `CC(C)C[C@H]1C(=O)N2CCC[C@H]2[C@]2(O)O[C@](NC(=O)[C@@H]3C=C4c5cccc6[nH]c(Br)c(c56)C[C@H]4N(C)C3)(C(C)C)C(=O)N12`, the Potency entry is “inactive”.
Still for that read-out and setting: as for `C[Si](C)(CCCN)O[Si](C)(C)CCCN`, the entry is “inactive”; as for `O=C(O)C(S)C(S)C(=O)O` (stereo not given), “inactive”.
With `CC(=O)NO`, the Potency result was “inactive”.
Regarding `CN(C)CCN(Cc1ccccc1)c1ccccn1`, the Potency entry is “inactive”.
In the case of `CCNc1cc(O)ccc1C`, the Potency result is “inactive”.
Still for that read-out and setting: next, `CCN(CC)CCNc1ccc(CNC=O)c2sc3ccc(OC)cc3c(=O)c12`: “inactive”.
Regarding `CCCCCCCCCCCCCCOS(=O)(=O)O`, the Potency result was “inactive”.
For the molecule `Nc1ccc(N)c2c1C(=O)c1ccccc1C2=O`, the Potency entry was “inactive”.
Still for that read-out and setting: next, `CCO[C@H](Cc1ccc(OCCc2ccc(OS(C)(=O)=O)cc2)cc1)C(=O)O`: “inactive”.
Take `CCCCc1ncc(/C=C(\Cc2cccs2)C(=O)O)n1Cc1ccc(C(=O)O)cc1`: the Potency result is “inactive”.
Regarding `C[C@@H]1C[C@H]2O[C@@]3(O[C@@H]2C(C)(C)O)[C@H](O)[C@@]2(C)[C@@H]4CC[C@H]5C(C)(C)[C@@H](O[C@@H]6OC[C@@H](O)[C@H](O)[C@H]6O)CC[C@@]56C[C@@]46CC[C@]2(C)[C@@H]13`, the Potency entry was “inactive”.
On to `c1cc(CCCc2ccncc2)ccn1`, for which the Potency entry was “inactive”.
Still for that read-out and setting: as for `c1ccc(-c2ccccn2)nc1`, the entry is “inactive”.

These data come from PubChem BioAssay (Tox21).
